Experimental data: PubChem BioAssay (NCATS)
Records with an inconclusive call do not appear. A number with no mark means an inactive call. The source made the active and inactive calls. Calls come from the whole dose curve; as a rule, active = well fitted curve in the direction sought with a large enough effect; inconclusive = small, poorly fitted or top-dose-only effect, or another doubt; inactive = no such curve, though single readings can be large; an effect the other way counts as inactive or inconclusive.

Experiment: qHTS of pediatric cancer cell lines to identify multiple opportunities for drug repurposing: Primary screen for NB-EBc1 cells (AID 1347095);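 for activity change, negative = cytotoxic: plate controls were DMSO neutral control for no effect and bortezomib for full effect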
Settings: NB-EBc1 neuroblastoma viability, CellTiter-Glo luminescence, 48 h; series mostly up to 46 µM
Outline: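 Plated cells (500-1,000 per well, growth media) were allowed to settle for 5 hours, treated with compound dilutions for 48 hours, then lysed with CellTiter-Glo for 15 min at room temperature before luminescence reading.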
Potency is the fitted concentration of half-maximal effect.

Row | SMILES | Potency | activity change, negative = cytotoxic
1 | CN1CCN(Cc2ccc(NC(=O)Nc3ccc(Oc4cc(NC(=O)C5CC5)ncn4)cc3)cc2C(F)(F)F)CC1 | 0.935 µM (active) | 
2 | CC(C)c1ccccc1Cc1cc(C(=O)Nc2ccc(S(=O)(=O)c3ccccc3C(C)(C)C)cc2)c(O)c(O)c1O | 2.35 µM (active) | 
3 | CNC(=O)c1ccccc1Nc1nc(Nc2ccc(N3CCOCC3)cc2OC)ncc1Cl | 0.662 µM (active) | 
4 | Nc1nc(NCCNc2ncc(-n3ccnc3)c(-c3ccc(Cl)cc3Cl)n2)ccc1[N+](=O)[O-] | 13.2 µM (active) | 
5 | COc1ccc(CC2c3cc(OC)c(OC)cc3CC[N+]2(C)CCC(=O)OCCCCCOC(=O)CC[N+]2(C)CCc3cc(OC)c(OC)cc3C2Cc2ccc(OC)c(OC)c2)cc1OC (stereo not drawn) |  | 16.9% [at 9.22 µM]
6 | O=C(O)c1ccc2c(c1)nc(Nc1cccc(Cl)c1)c1ccncc12 | 2.35 µM (active) | 
7 | CC(C)(O)CCc1ccc(OCc2cc(-c3cccc(OC(F)F)c3)c3ncccc3c2)cc1 | inactive | 
8 | Cc1cn(-c2cc(NC(=O)c3ccc(C)c(Nc4nccc(-c5cccnc5)n4)c3)cc(C(F)(F)F)c2)cn1 | 23.5 µM (active) | 
9 | COC(=O)c1ccc2c(C(=Nc3ccc(N(C)C(=O)CN4CCN(C)CC4)cc3)c3ccccc3)c(O)[nH]c2c1 | 2.09 µM (active) | 
10 | C1=CCOCc2cc(ccc2OCCN2CCCC2)Nc2nccc(n2)-c2cccc(c2)OCC1 | 7.43 µM (active) | 
11 | C=C1C(=CC=C2CCCC3(C)[C@@H]([C@H](C)C=CC=CC(O)(CC)CC)CC[C@@H]23)C[C@@H](O)C[C@@H]1O (stereo partly drawn) | 18.7 µM (active) | 
12 | CCOc1cc2ncc(C#N)c(Nc3ccc(F)c(Cl)c3)c2cc1NC(=O)C=CCN(C)C | 9.35 µM (active) | 
13 | CC(C)(C)c1cc(C(C)(C)C)c(NC(=O)c2c[nH]c3ccccc3c2=O)cc1O | inactive | 
14 | CCS(=O)(=O)c1cccc(-c2cc(C(=O)NC3CCN(C)CC3)c(C)c3[nH]c4ncc(C)cc4c23)c1 | 16.6 µM (active) | 
15 | C#Cc1cccc(Nc2ncnc3cc(OC)c(OCCCCCCC(=O)NO)cc23)c1 | 0.148 µM (active) | 
16 | CC(C)c1ccc(Cn2ccc3c4c(N)nc(NC5CC5)nc4ccc32)cc1 | 4.69 µM (active) | 
17 | Cc1ccc(S(=O)(=O)Nc2cc(Cl)ccc2C(=O)Nc2nc(-c3ccccc3)cs2)cc1 | 7.43 µM (active) | 
18 | CC[C@@]1(O)C(=O)OCc2c1cc1n(c2=O)Cc2cc3cc(O)ccc3nc2-1 | 0.0118 µM (active) | 
19 | C=CC(=O)Nc1cc2c(Nc3ccc(F)c(Cl)c3)ncnc2cc1C#CC(C)(C)N1CCN(C)CC1 | 2.96 µM (active) | 
20 | Cc1cc(N2CCOCC2)cc2[nH]c(-c3c(NC[C@@H](O)c4cccc(Cl)c4)cc[nH]c3=O)nc12 | 0.59 µM (active) | 
21 | COc1ccc(C(=O)CC2(O)C(=O)Nc3c(Cl)ccc(Cl)c32)cc1 (stereo not drawn) | 0.418 µM (active) | 
22 | O=C(C=Cc1cccc(S(=O)(=O)Nc2ccccc2)c1)NO | 1.91 µM (active) | 
23 | CNC(=O)c1cc(Oc2ccc(NC(=O)Nc3cc(C(C)(C)C)nn3-c3ccc4ncccc4c3)c(F)c2)ccn1 | 2.35 µM (active) | 

Experiment: qHTS of pediatric cancer cell lines to identify multiple opportunities for drug repurposing: Primary screen for U-2 OS cells (AID 1347096); note: nearly all actives have a fitted effect of over 50% in size;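 for activity change, negative = cytotoxic: plate controls were DMSO wells for no effect and bortezomib positive control wells for full effect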
Settings: U-2 OS viability, CellTiter-Glo luminescence, 48 h; series mostly up to 46 µM
Outline: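 Cells (500-1,000/well) rested 5 h, then received compounds for 48 h; metabolically active cells were measured by CellTiter-Glo luminescence. Final concentrations spanned up to 46 µM (MIPE, 11-point) or 0.59 nM-46 µM (NPC, 8-point) in primary screens, 11-point in follow-ups.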

Row | SMILES | Potency | activity change, negative = cytotoxic
24 | CCN1CCN(Cc2ccc(-c3cc4c(N[C@H](C)c5ccccc5)ncnc4[nH]3)cc2)CC1 | 18.7 µM (active) | 
25 | CCc1c2c(nc3ccc(O)cc13)-c1cc3c(c(=O)n1C2)COC(=O)[C@]3(O)CC | inactive | 
26 | CNC(=O)c1ccc(N2C(=S)N(c3cnc(C#N)c(C(F)(F)F)c3)C(=O)C23CCC3)cc1F | 14.8 µM (active) | 
27 | Cc1ccc(C(=O)Nc2cccc(C(F)(F)F)c2)cc1-c1ccc2nc(NCCN3CCOCC3)ncc2c1 | inactive | 
28 | CCc1cc2c(cc1N1CCC(N3CCOCC3)CC1)C(C)(C)c1[nH]c3cc(C#N)ccc3c1C2=O | inactive | 
29 | CN1CCN(c2ccc3nc(-c4c(N)c5c(F)cccc5[nH]c4=O)[nH]c3c2)CC1 | 18.7 µM (active) | 
30 | Clc1cccc(-c2nnnn2Cc2cccnc2)c1Cl | inactive | 
31 | COc1cc(C)c(Sc2cnc(NC(=O)c3ccc(CNC(C)C(C)C)cc3)s2)cc1C(=O)N1CCN(C(C)=O)CC1 (stereo not drawn) | inactive | 
32 | CN1CCN(Cc2ccc(NC(=O)Nc3ccc(Oc4cc(NC(=O)C5CC5)ncn4)cc3)cc2C(F)(F)F)CC1 | inactive | 
33 | CC(C)c1ccccc1Cc1cc(C(=O)Nc2ccc(S(=O)(=O)c3ccccc3C(C)(C)C)cc2)c(O)c(O)c1O | inactive | 
34 | O=C(c1cncc(Br)c1)N1CCC(N2CCCC2)CC1 | inactive | 
35 | CNC(=O)c1ccccc1Nc1nc(Nc2ccc(N3CCOCC3)cc2OC)ncc1Cl | 18.7 µM (active) | 
36 | COc1ccc(CC2c3cc(OC)c(OC)cc3CC[N+]2(C)CCC(=O)OCCCCCOC(=O)CC[N+]2(C)CCc3cc(OC)c(OC)cc3C2Cc2ccc(OC)c(OC)c2)cc1OC (stereo not drawn) |  | 3.34% [at 9.22 µM]
37 | O=C(O)c1ccc2c(c1)nc(Nc1cccc(Cl)c1)c1ccncc12 | 18.7 µM (active) | 
38 | CC(C)(O)CCc1ccc(OCc2cc(-c3cccc(OC(F)F)c3)c3ncccc3c2)cc1 | inactive | 
39 | Cc1cn(-c2cc(NC(=O)c3ccc(C)c(Nc4nccc(-c5cccnc5)n4)c3)cc(C(F)(F)F)c2)cn1 | inactive | 
40 | C1=CCOCc2cc(ccc2OCCN2CCCC2)Nc2nccc(n2)-c2cccc(c2)OCC1 | inactive | 
41 | CCOc1cc2ncc(C#N)c(Nc3ccc(F)c(Cl)c3)c2cc1NC(=O)C=CCN(C)C | inactive | 
42 | CC(C)(C)c1cc(C(C)(C)C)c(NC(=O)c2c[nH]c3ccccc3c2=O)cc1O | inactive | 
43 | CCS(=O)(=O)c1cccc(-c2cc(C(=O)NC3CCN(C)CC3)c(C)c3[nH]c4ncc(C)cc4c23)c1 | 14.8 µM (active) | 
44 | C#Cc1cccc(Nc2ncnc3cc(OC)c(OCCCCCCC(=O)NO)cc23)c1 | 1.48 µM (active) | 
45 | CC(C)c1ccc(Cn2ccc3c4c(N)nc(NC5CC5)nc4ccc32)cc1 | 18.7 µM (active) | 
46 | Cc1ccc(S(=O)(=O)Nc2cc(Cl)ccc2C(=O)Nc2nc(-c3ccccc3)cs2)cc1 | inactive | 
47 | COc1ccc(CC2SC(=O)NC2=O)cc1C(=O)NCc1ccc(C(F)(F)F)cc1 (stereo not drawn) | inactive | 
48 | CC[C@@]1(O)C(=O)OCc2c1cc1n(c2=O)Cc2cc3cc(O)ccc3nc2-1 | inactive | 
49 | C=CC(=O)Nc1cc2c(Nc3ccc(F)c(Cl)c3)ncnc2cc1C#CC(C)(C)N1CCN(C)CC1 | 7.43 µM (active) | 
50 | Cc1cc(N2CCOCC2)cc2[nH]c(-c3c(NC[C@@H](O)c4cccc(Cl)c4)cc[nH]c3=O)nc12 | 18.7 µM (active) | 
51 | COc1ccc(C(=O)CC2(O)C(=O)Nc3c(Cl)ccc(Cl)c32)cc1 (stereo not drawn) | inactive | 
52 | O=C(C=Cc1cccc(S(=O)(=O)Nc2ccccc2)c1)NO | 5.4 µM (active) | 
53 | CC[C@H](CO)Nc1nc(NCc2ccccc2)c2ncn(C(C)C)c2n1 | inactive | 
